According to PubChem BioAssay (Tox21):
Calls of active or inactive are those of the source. Unless noted, the call rests on the fitted dose curve; in most records, active means well fitted curve in the direction sought with a large enough effect in the repeat runs; inconclusive means weak or mixed curves; inactive means no such curve, though single readings can be large; an effect the other way counts as inactive or inconclusive.

Legend:
[1] = qHTS assay to identify small molecule antagonists of the glucocorticoid receptor (GR) signaling pathway - cell viability counter screen (AID 720693); conditions: GR-bla HeLa viability, CellTiter-Glo luminescence, 18 h, with 5 nM dexamethasone present; series mostly up to 58.5 µM; further: nearly all actives have a fitted effect of over 55% in size
[2] = qHTS assay to identify small molecule antagonists of the androgen receptor (AR) signaling pathway - cell viability counter screen (AID 743033; further: nearly all actives have a fitted effect of over 45% in size; further: potency means the concentration at half of the fitted maximal effect); conditions: AR-bla HEK293 viability, CellTiter-Glo luminescence, 16 h; series mostly up to 58.5 µM
[3] = qHTS assay to identify small molecule antagonists of the androgen receptor (AR) signaling pathway using the MDA cell line - cell viability counter screen (AID 743041; further: nearly all actives have a fitted effect of over 45% in size); conditions: MDA-kb2 viability, CellTiter-Fluor, 16 h, cells co-treated with R1881 androgen agonist; series mostly up to 70.3 µM
Outline: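 R1881-driven MDA-kb2 AR-luc cells, 3,000/well, were dosed with library compounds for 16 h; cell health came from CellTiter-Fluor fluorescence in the reporter wells.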

[4] = system: thyroid hormone receptor (rat, GH3 cells); test: qHTS assay to identify small molecule agonists of the thyroid receptor (TR) signaling pathway (AID 743066; calls by dose curve); conditions: GH3.TRE-Luc cells, TR agonist luciferase, 24 h; series mostly up to 83.9 µM
[5] = target: Estrogen receptor (Homo sapiens) (UniProt P03372); test: qHTS assay to identify small molecule antagonists of the estrogen receptor alpha (ER-alpha) signaling pathway (AID 743069; active means well fitted curve in the direction sought with a large enough effect in the signal ratio in the repeat runs, not every such curve was filed as active; inconclusive means weak or mixed curves, or effect the other way; inactive means no such curve, though single readings can be large or run the other way; the % refers to the signal ratio); conditions: HEK293 ER-alpha-UAS-bla, beta-lactamase ratio, antagonist mode; series mostly up to 69.4 µM
Outline: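 Compound effects are measured against 17beta-estradiol stimulation in HEK293 cells with a UAS-controlled beta-lactamase reporter for ER-alpha. Exposure lasts 18 hr at 37C; LiveBLAzer B/G FRET substrate follows for 2 hr at room temperature.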

[6] = qHTS assay to identify small molecule antagonists of the estrogen receptor alpha (ER-alpha) signaling pathway - cell viability counter screen (AID 743074; calls by dose curve;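 further: HEK293 cells carrying ER-alpha-UAS-bla reporter stimulated with 17beta-estradiol; nearly all actives have a fitted effect of over 45% in size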); conditions: ERalpha-bla HEK293 viability, CellTiter-Glo luminescence, 18 h; series mostly up to 69.4 µM
[7] = target: Estrogen receptor (Homo sapiens) (UniProt P03372); test: qHTS assay to identify small molecule agonists of the estrogen receptor alpha (ER-alpha) signaling pathway (AID 743075; calls by dose curve; further: potency means the concentration at half of the fitted maximal effect); conditions: HEK293 ER-alpha-UAS-bla, beta-lactamase FRET ratio, 18 h; series mostly up to 70.1 µM
[8] = target: Estrogen receptor (Homo sapiens) (UniProt P03372); test: qHTS assay to identify small molecule agonists of the estrogen receptor alpha (ER-alpha) signaling pathway using the BG1 cell line (AID 743079); conditions: BG1Luc4E2 cells, ERE-luciferase agonist, 22 h; series mostly up to 70.3 µM; further: nearly all actives have a fitted effect of over 20% in size; further: potency means the concentration at half of the fitted maximal effect
[9] = qHTS assay to identify small molecule antagonists of the estrogen receptor alpha (ER-alpha) signaling pathway using the BG1 cell line (AID 743080; calls by dose curve; further: nearly all actives have a fitted effect of over 25% in size); conditions: BG1Luc4E2 ERE-luciferase antagonist mode, luminescence; series mostly up to 70.3 µM
Outline: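 Antagonist mode: compounds in DMSO were pinned onto BG1-Luc-4E2 cells alongside 17beta-estradiol agonist, incubated 21.5 h, and ERE-driven luciferase measured with ONE-Glo. Cytotoxicity was multiplexed using CellTiter-Fluor fluorescence.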

[10] = qHTS assay to identify small molecule antagonists of the estrogen receptor alpha (ER-alpha) signaling pathway using the BG1 cell line - cell viability counter screen (AID 743081); conditions: BG1Luc4E2 viability, CellTiter-Fluor, 22 h; series mostly up to 70.3 µM;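 further: compound given together with 17beta-estradiol as the ER stimulus; nearly all actives have a fitted effect of over 45% in size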
Aromatase (Homo sapiens) = Aromatase (Homo sapiens) (UniProt P11511); test: qHTS assay to identify aromatase inhibitors (AID 743083); conditions: MCF-7 aro ERE, testosterone-driven ERE luciferase, 24 h; series mostly up to 70.3 µM; further: nearly all actives have a fitted effect of over 55% in size; further: potency means the concentration at half of the fitted maximal effect
[11] = qHTS assay for identifying genotoxic compounds that show differential cytotoxicity against isogenic chicken DT40 cell lines with known DNA damage response pathways - wild type cell line (AID 743012); conditions: DT40 wild type chicken cells viability, CellTiter-Glo, 40 h; series mostly up to 68.4 µM; further: nearly all actives have a fitted effect of over 60% in size; further: potency means the concentration at half of the fitted maximal effect
Outline: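 Wild type DT40, 300 cells/well, ~0.5 h settle at 37 C/5% CO2; compounds in DMSO added by pintool; 40 h at 37 C/5% CO2; CellTiter-Glo, 30 min RT; luminescence.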

[12] = qHTS assay for identifying genotoxic compounds that show differential cytotoxicity against isogenic chicken DT40 cell lines with known DNA damage response pathways - Rev3 mutant cell line (AID 743014); conditions: chicken DT40 Rev3-/- viability, CellTiter-Glo, 40 h; series mostly up to 68.4 µM; further: nearly all actives have a fitted effect of over 55% in size; further: potency means the concentration at half of the fitted maximal effect
[13] = qHTS assay for identifying genotoxic compounds that show differential cytotoxicity against isogenic chicken DT40 cell lines with known DNA damage response pathways - Rad54/Ku70 mutant cell line (AID 743015); conditions: DT40 Rad54/Ku70 mutant viability, CellTiter-Glo, 40 h; series mostly up to 66.8 µM; further: nearly all actives have a fitted effect of over 60% in size; further: potency means the concentration at half of the fitted maximal effect
[14] = qHTS assay to identify small molecule antagonists of the thyroid receptor (TR) signaling pathway - cell viability counter screen (AID 743064); conditions: GH3.TRE-Luc viability, CellTiter-Fluor, 24 h; series mostly up to 70.3 µM; further: nearly all actives have a fitted effect of over 50% in size; further: potency means the concentration at half of the fitted maximal effect
Outline: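 In-well cytotoxicity read by CellTiter-Fluor (30 min, 37 C) following 23.5 h exposure of GH3 cells bearing a TRE-luciferase sensor. Compounds were added alongside 1 nM (final) T3 to drive TR transactivation.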

[15] = qHTS assay to identify small molecule antagonists of the thyroid receptor (TR) signaling pathway (AID 743065); conditions: GH3.TRE-Luc, T3-stimulated luciferase inhibition, 23.5 h; series mostly up to 70.3 µM; further: nearly all actives have a fitted effect of over 55% in size; further: potency means the concentration at half of the fitted maximal effect
Outline: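 Antagonism measured as loss of luciferase signal in GH3 cells stably carrying a TRE-luciferase reporter, co-treated with compound and T3 (1 nM final) for 23.5 h at 37 C. Viability was read in the same well by CellTiter-Fluor.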

[16] = target: Androgen receptor (Homo sapiens) (UniProt P10275); test: qHTS assay to identify small molecule antagonists of the androgen receptor (AR) signaling pathway (AID 743035; active means well fitted inhibition curve with a large enough effect in the signal ratio in the repeat runs, not every such curve was filed as active; inconclusive means weak or mixed curves, or effect the other way; inactive means no such curve, though single readings can be large or run the other way; the % refers to the signal ratio); conditions: HEK293 AR-UAS-bla, R1881-stimulated, beta-lactamase FRET, 16 h; series mostly up to 58.5 µM
Outline: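 Fluorescence from a beta-lactamase FRET substrate (LiveBLAzer B/G, 2 h, room temperature) measured inhibition of R1881-stimulated signaling in GeneBLAzer AR-UAS-bla HEK293 cells exposed to compound for 16 h at 37C.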

[17] = target: Androgen receptor (Homo sapiens) (UniProt P10275); test: qHTS assay to identify small molecule agonists of the androgen receptor (AR) signaling pathway (AID 743036; active means well fitted activation curve with a large enough effect in the signal ratio in the repeat runs, with a control signal flat, not every such curve was filed as active; inconclusive means weak or mixed curves, or effect the other way; inactive means no such curve, though single readings can be large or run the other way; the % refers to the signal ratio); conditions: HEK293 AR-UAS-bla GripTite, beta-lactamase FRET ratio, 16 h; series mostly up to 62.4 µM
Outline: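 Activation was read as beta-lactamase FRET signal from LiveBLAzer B/G substrate, added for 2 h at room temperature. Before that, GeneBLAzer AR-UAS-bla GripTite (HEK293) cells had 16 h compound exposure at 37C.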

[18] = target: Androgen receptor (Homo sapiens) (UniProt P10275); test: qHTS assay to identify small molecule antagonists of the androgen receptor (AR) signaling pathway using the MDA cell line (AID 743042; further: nearly all actives have a fitted effect of over 55% in size); conditions: MDA-kb2 AR-luc, MMTV luciferase, R1881 antagonist, 16 h; series mostly up to 70.3 µM
Outline: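 Antagonist mode: compounds plus R1881 agonist added to MDA-kb2 AR-luc cells, incubated 16 h at 37C. Luciferase reporter luminescence quantified, with multiplexed CellTiter-Fluor readout for cell viability.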

[19] = target: Androgen receptor (Homo sapiens) (UniProt P10275); test: qHTS assay to identify small molecule agonists of the androgen receptor (AR) signaling pathway using the MDA cell line (AID 743040; further: nearly all actives have a fitted effect of over 20% in size); conditions: MDA-kb2 AR-luc cells, MMTV luciferase, 16 h; series mostly up to 70.3 µM
Outline: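 After a 5 h incubation at 37C and 0% CO2, MDA-kb2 reporter cells were dosed with compounds in DMSO and kept 16 h under the same conditions. Luciferase activity was then read as luminescence with ONE-Glo.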

Measured: Potency

Chain of Estrogen receptor (Homo sapiens) (P03372 whole entry, looked up): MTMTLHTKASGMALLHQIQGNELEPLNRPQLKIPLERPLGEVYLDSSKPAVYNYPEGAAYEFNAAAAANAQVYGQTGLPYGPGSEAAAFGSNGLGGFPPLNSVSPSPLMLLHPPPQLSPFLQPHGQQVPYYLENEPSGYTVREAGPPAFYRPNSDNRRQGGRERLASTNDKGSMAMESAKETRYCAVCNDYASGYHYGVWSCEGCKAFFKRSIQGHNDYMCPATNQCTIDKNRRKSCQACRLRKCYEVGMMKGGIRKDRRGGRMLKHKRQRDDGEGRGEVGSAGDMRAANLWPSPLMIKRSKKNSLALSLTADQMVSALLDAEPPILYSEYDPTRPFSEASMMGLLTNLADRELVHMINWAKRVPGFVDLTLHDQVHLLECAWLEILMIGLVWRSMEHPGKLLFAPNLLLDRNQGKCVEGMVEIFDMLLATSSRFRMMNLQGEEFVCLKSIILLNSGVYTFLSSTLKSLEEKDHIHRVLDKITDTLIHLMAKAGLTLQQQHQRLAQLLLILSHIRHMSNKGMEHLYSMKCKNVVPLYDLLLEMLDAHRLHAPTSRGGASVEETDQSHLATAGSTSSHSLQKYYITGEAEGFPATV
Chain of Aromatase (Homo sapiens) (P11511 whole entry, looked up): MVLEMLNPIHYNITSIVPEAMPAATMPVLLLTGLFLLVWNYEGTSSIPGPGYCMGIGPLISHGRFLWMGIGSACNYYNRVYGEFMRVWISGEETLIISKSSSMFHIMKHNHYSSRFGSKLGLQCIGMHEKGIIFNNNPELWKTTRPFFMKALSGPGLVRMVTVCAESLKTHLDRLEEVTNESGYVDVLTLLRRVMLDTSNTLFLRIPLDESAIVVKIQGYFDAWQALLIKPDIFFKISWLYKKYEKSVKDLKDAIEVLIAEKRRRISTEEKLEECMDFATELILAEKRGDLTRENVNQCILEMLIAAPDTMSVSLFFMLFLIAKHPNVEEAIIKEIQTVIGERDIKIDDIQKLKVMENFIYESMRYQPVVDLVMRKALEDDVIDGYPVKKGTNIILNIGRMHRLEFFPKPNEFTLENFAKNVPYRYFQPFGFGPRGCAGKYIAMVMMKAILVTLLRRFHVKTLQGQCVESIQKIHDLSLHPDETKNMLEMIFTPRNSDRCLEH
Chain of Androgen receptor (Homo sapiens) (P10275 whole entry, looked up): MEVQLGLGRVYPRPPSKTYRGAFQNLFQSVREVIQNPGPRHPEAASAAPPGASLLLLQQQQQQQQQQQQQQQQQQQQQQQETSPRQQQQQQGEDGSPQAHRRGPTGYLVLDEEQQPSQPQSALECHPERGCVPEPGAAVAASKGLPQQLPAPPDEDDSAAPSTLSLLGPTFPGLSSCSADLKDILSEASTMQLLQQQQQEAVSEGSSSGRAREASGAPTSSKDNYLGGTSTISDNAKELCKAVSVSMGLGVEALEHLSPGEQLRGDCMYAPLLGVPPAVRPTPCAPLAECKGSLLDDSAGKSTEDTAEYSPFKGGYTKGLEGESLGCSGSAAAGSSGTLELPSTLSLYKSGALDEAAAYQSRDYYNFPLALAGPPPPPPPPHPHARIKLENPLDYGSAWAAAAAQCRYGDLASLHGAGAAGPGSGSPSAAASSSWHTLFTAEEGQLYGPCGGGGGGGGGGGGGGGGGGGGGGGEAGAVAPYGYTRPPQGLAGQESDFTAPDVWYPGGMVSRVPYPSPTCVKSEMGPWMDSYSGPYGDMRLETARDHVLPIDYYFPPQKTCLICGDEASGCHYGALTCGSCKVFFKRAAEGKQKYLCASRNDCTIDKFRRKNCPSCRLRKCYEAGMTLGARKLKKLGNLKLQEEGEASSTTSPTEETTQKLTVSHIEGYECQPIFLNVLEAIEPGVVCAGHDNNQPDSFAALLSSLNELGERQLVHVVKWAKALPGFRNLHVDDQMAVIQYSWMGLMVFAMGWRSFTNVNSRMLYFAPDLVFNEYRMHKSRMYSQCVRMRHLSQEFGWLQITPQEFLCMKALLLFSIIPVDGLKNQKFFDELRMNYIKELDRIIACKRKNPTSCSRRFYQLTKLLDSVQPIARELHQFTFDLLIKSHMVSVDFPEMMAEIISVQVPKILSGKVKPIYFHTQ

ClP(Cl)(Cl)(Cl)Cl
inactive: [1] | [2] | [3] | [4] | [5] | [6] | [7] | [8] | [9] | [10] | Aromatase (Homo sapiens)

CO/C=C(/C(=O)OC)c1ccccc1COc1cccc(C(F)(F)F)n1
active: [11] 0.0769 µM | [12] 0.0769 µM | [13] 0.0485 µM | [2] 3.46 µM | [15] 0.432 µM | [7] 1.38 µM [inconclusive] | Aromatase (Homo sapiens) 68.5 µM
inactive: [3] | [14] | [4]

O=S(=O)(O)C(F)(F)C(F)(F)C(F)(F)C(F)(F)F
inactive: [1] | [4] | [5] | [7] | [8] | [9]

CCCCCC[N+](=O)[O-]
inactive: [1] | [2] | [16] | [17] | [3] | [18] | [15] | [4] | [6] | [10] | Aromatase (Homo sapiens)

N#Cc1cc(I)c(O)c(I)c1
active: [12] 68.6 µM | [2] 49 µM | [15] 27.3 µM
inactive: [19] | [4] | [10]

CCCC(Cn1cncn1)c1ccc(Cl)cc1Cl (configuration not stated)
inactive: [4] | [10]
active: [11] 5.45 µM | [12] 6.11 µM | [13] 10.9 µM | [15] 61.1 µM | Aromatase (Homo sapiens) 12.2 µM

Clc1cc(C(Cl)(Cl)Cl)cnc1Cl
active: [15] 38.6 µM | Aromatase (Homo sapiens) 24.3 µM
inactive: [11] | [12] | [13] | [2] | [3] | [4] | [6] | [7] | [8] | [10]

CC(=O)c1cc2c(cc1C)C(C)(C)C(C)CC2(C)C (configuration not stated)
active: Aromatase (Homo sapiens) 54.5 µM
inactive: [1] | [2] | [3] | [14] | [15] | [4] | [6] | [10]

CN1C(=O)C(O)N=C(c2ccccc2)c2cc(Cl)ccc21 (configuration not stated)
inactive: [1] | [2] | [3] | [5] | [6] | [7] | [10] | Aromatase (Homo sapiens)

NC(=O)C(Cl)(Cl)Cl
active: [8] 68.9 µM
inactive: [11] | [12] | [13] | [2] | [3] | [14] | [5] | [6] | [7] | [9] | [10] | Aromatase (Homo sapiens)

O=C(NC(=O)c1c(F)cccc1F)Nc1cc(Cl)c(Oc2ncc(C(F)(F)F)cc2Cl)c(Cl)c1
inactive: [19] | [3] | [4] | [7] | [10]
active: [11] 1.17 µM | [12] 2.08 µM | [13] 1.65 µM | [14] 58.5 µM
